Measurements published in publication PMC5540273 (PLoS ONE, 2017).
Read-outs that look alike come from different tables or passages of the source.

What was measured:
AAK1 = settings: n = 1
ABL1-nonphosphorylated = settings: concentration: 1 μM, replicates: in singlicate; n = 1
ABL1-phosphorylated = settings: concentration: 1 μM, replicates: in singlicate; n = 1
ABL2 = settings: concentration: 1 μM, replicates: in singlicate; n = 1
ACVR1B = settings: concentration: 1 μM, replicates: in singlicate; n = 1
ACVR1 = settings: concentration: 1 μM, replicates: in singlicate; n = 1
ACVR2A = settings: concentration: 1 μM, replicates: in singlicate; n = 1
ACVR2B = settings: concentration: 1 μM, replicates: in singlicate; n = 1
ACVRL1 = settings: concentration: 1 μM, replicates: in singlicate; n = 1
ADCK3 = system: T1, ADCK3; settings: concentration: 1 μM, replicates: in singlicate; n = 1
T1 construct: gene CABC1

[1] = concentration: 1 μM, replicates: in singlicate
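Note: KINOMEscan kinase panel screen.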

Compound	%Inh (AAK1; 1 µM)	%Inh (AAK1; [1])	%Inh (ABL1-nonphosphorylated)	%Inh (ABL1-phosphorylated)	%Inh (ABL2)	%Inh (ACVR1B)	%Inh (ACVR1)	%Inh (ACVR2A)	%Inh (ACVR2B)	%Inh (ACVRL1)	%Inh (ADCK3)
O=C(O)C(F)(F)F.O=c1[nH]ccc2nc(N[C@@H]3CCNC3)nc(Nc3cc(Cl)cc(Cl)c3)c12 [GSK2188764]	89%	–	–	–	–	–	–	–	–	–	–
Cc1ccccc1CC(=O)N1CCc2cc(-c3cn(C)c4ncnc(N)c34)ccc21 [GSK2603346]	–	3%	50%	25%	29%	0%	0%	0%	65%	11%	3%
CN(C)CCOc1ccc(-c2cc(-c3ccc(Cl)c(O)c3)c(-c3ccncc3)[nH]2)cc1.Cl.Cl [SB-684387]	–	0%	50%	59%	34%	90.5%	31%	0%	51%	0%	33%
Fc1cc(Cl)ccc1Nc1ccnc2cc(-c3ccc(CN4CCSCC4)o3)ccc12 [GW560106]	–	4%	95.9%	98.7%	89%	21%	84%	14%	91%	49%	3%
Cc1cccc(Nc2nc(N[C@H]3CCCC[C@H]3N)ncc2C(N)=O)c1.Cl [GSK986310]	–	55%	0%	8%	24%	0%	5%	0%	11%	0%	17%
COc1cc(Nc2nccc(N3CCC(NS(=O)(=O)c4ccc(NC(C)=O)cc4)CC3)n2)cc(OC)c1OC [GSK1379825]	–	68%	0%	2%	38%	34%	66%	47%	59%	0%	80%
Cl.O=C(Nc1ccc(Oc2ccc3[nH]c(NC(=O)c4ccco4)nc3c2)cc1)Nc1cc(C(F)(F)F)ccc1F [GW683134]	–	5%	96.1%	76%	97.9%	0%	0%	4%	0%	0%	0%
Cl.N#CCc1ccc(Nc2nccc(Nc3ccc(Oc4ccccc4)cc3)n2)cc1 [GW639905]	–	7%	0%	9%	13%	0%	26%	100%	0%	0%	6%
NCCC(NC(=O)c1cc(Br)c(-c2ccnc3[nH]ccc23)s1)c1ccccc1.O=C(O)C(F)(F)F.O=C(O)C(F)(F)F (centres unmarked) [GSK1307810]	–	66%	0%	0%	8%	43%	15%	0%	0%	0%	52%
Cc1ccc(C)c(NC(=O)Nc2ccc(C)c(-c3ccc(C(=O)Nc4ccncc4)cc3)c2)c1 [GSK1398473]	–	11%	0%	0%	14%	0%	18%	0%	3%	0%	14%
Cn1cc(-c2ccc3c(c2)CCN3C(=O)Cc2cc(F)cc(C(F)(F)F)c2)c2c(N)ncnc21 [GSK2635225]	–	10%	78%	15%	40%	0%	0%	0%	12%	0%	17%
O=C(O)C(F)(F)F.O=c1[nH]ccc2nc(N[C@@H]3CCNC3)nc(Nc3ccc4c(c3)S(=O)(=O)CC4)c12 [GSK2181306]	–	87%	53%	66%	26%	0%	15%	0%	3%	0%	14%
O=C(Nc1n[nH]c2nc(-c3ccccc3O)ccc12)C1CC1 [SB-711880]	–	17%	68%	44%	55%	0%	0%	0%	0%	0%	3%
Nc1ncc(-c2cn[nH]c2)c2scc(-c3ccc4c(c3)CCN4C(=O)Cc3ccccc3)c12 [GSK2593067]	–	52%	99.2%	81%	89%	0%	0%	0%	16%	0%	0%
CNc1nccc(-c2ccc3c(N)n[nH]c3c2)n1 [GSK2206003]	–	74%	7%	3%	20%	10%	7%	8%	67%	0%	1%
Cc1ccc(O)cc1Nc1ccnc2cc(-c3ccc(CN4CCCCC4)o3)ccc12 [GW557777]	–	10%	100%	99.9%	100%	79%	99.4%	18%	94.7%	90.3%	4%
CCNc1nccc(-c2c(-c3ccc(F)cc3)ncn2C2CCN(C)CC2)n1	–	20%	30%	7%	0%	0%	0%	0%	0%	0%	12%
Cl.Cl.NC(CNC(=O)c1cc(Br)c(-c2ccnc3[nH]ccc23)s1)c1ccccc1 (centres unmarked) [GSK1322949]	–	82%	21%	10%	25%	0%	38%	0%	10%	0%	40%
COc1cccc(C2=C(Nc3cccc(O)c3)C(=O)NC2=O)c1 [SB-390771]	–	38%	0%	4%	10%	0%	18%	0%	6%	0%	5%

Compound	%Inh (AAK1; 1 µM)	%Inh (AAK1; [1])	%Inh (ABL1-nonphosphorylated)	%Inh (ABL1-phosphorylated)	%Inh (ABL2)	%Inh (ACVR1B)	%Inh (ACVR1)	%Inh (ACVR2A)	%Inh (ACVR2B)	%Inh (ACVRL1)	%Inh (ADCK3)
O=C(Nc1n[nH]c2cc(-c3cccs3)ccc12)C1CC1 [SB-731284]	–	73%	81%	61%	0%	0%	0%	0%	17%	0%	0%
CN(c1ccc2c(c1)nc(NCc1ccccc1)n2C)c1ccnc(Nc2ccc(CS(C)(=O)=O)cc2)n1.Cl [GW811603]	–	16%	98.9%	66%	54%	0%	0%	0%	0%	0%	0%
Cc1ccc(NC(=O)c2cccc(N3CCCCC3)c2)cc1-c1ccc(C(=O)NCC2CC2)cc1 [GSK1917008]	–	0%	0%	0%	25%	0%	14%	6%	10%	2%	27%
CCOc1nccc(-c2c(-c3ccc(F)cc3)ncn2C2CCNCC2)n1 [SB-249175]	–	11%	35%	2%	0%	100%	11%	9%	0%	1%	13%
COc1cccc(-c2nc(-c3ccccc3)[nH]c2-c2ccncc2)c1 [SB-610250]	–	2%	0%	8%	27%	0%	24%	0%	0%	2%	8%
CC(C)c1nc(-c2ccc(F)c(NS(=O)(=O)c3c(F)cccc3F)c2)c(-c2ccnc(Nc3ccc(N4CCOCC4)nc3)n2)s1 [GSK1804250]	–	7%	99.8%	98.8%	99.3%	91.9%	87%	0%	75%	52%	99.4%
Cc1cc(-c2c(-c3ccc(F)cc3)ncn2CCCN2CCOCC2)nc(N)n1 [SB-222517]	–	14%	37%	18%	0%	21%	0%	0%	0%	0%	1%
COc1cc(Nc2nccc(N3CCC(NC(=O)Nc4ccc5c(c4)OCO5)C3)n2)cc(OC)c1OC (centres unmarked) [GSK1379766]	–	66%	0%	0%	0%	0%	11%	0%	0%	0%	0%
Nc1ncnc2scc(-c3ccc(NC(=O)Cc4cc(F)ccc4F)cc3)c12.O=C(O)C(F)(F)F [SB-731254-M]	–	10%	80%	50%	9%	14%	0%	24%	1%	0%	16%
CC(=O)Nc1cn2nc(Oc3cccc(NC(=O)c4cccc(C(F)(F)F)c4)c3)ccc2n1	–	0%	100%	99.9%	99.3%	0%	0%	0%	31%	0%	0%
COc1cccc2c(-c3ccncc3)c(-c3ccc(F)cc3)nn12 [GW468513]	–	10%	0%	0%	5%	76%	31%	0%	3%	3%	43%
COC(=O)Nc1nc2ccc(Oc3ccc(CC(=O)Nc4cc(C(F)(F)F)ccc4F)cc3)cc2[nH]1 [GW680903]	–	4%	35%	0%	34%	0%	9%	0%	0%	0%	19%
CCNC(=O)/C=C/c1n[nH]c2cc(Sc3ccccc3C(=O)NC)ccc12	–	29%	98.5%	89%	24%	24%	12%	20%	15%	0%	4%
Fc1cc(Cl)ccc1Nc1ccnc2cc(-c3ccc(CN4CCOCC4)o3)ccc12 [GW560109]	–	0%	99.5%	99.8%	96.4%	0%	86%	22%	88%	65%	0%
COc1cccc(CC(=O)N2CCc3cc(-c4cn(C)c5ncnc(N)c45)ccc32)c1 [GSK2608899]	–	18%	57%	4%	30%	14%	0%	0%	61%	19%	2%
CCn1cnc2c(NCc3ccccc3)ncnc21 [SKF-96418]	–	0%	21%	9%	0%	0%	0%	0%	0%	0%	0%
N#CC1(c2cccc(C(=O)Nc3cccc(Oc4ccc5nc(NC(=O)C6CC6)sc5n4)c3)c2)CC1	–	3%	100%	98.7%	95%	0%	0%	3%	1%	0%	40%
Cc1nn2c(=O)cc(N3CCO[C@H](C)C3)nc2n1Cc1cccc(Cl)c1Cl [GSK2373693]	–	1%	0%	0%	14%	22%	0%	14%	0%	0%	15%
Cc1cccc(Nc2nc(NCCN)ncc2C(N)=O)c1 [GSK1292139]	–	78%	5%	28%	0%	0%	0%	0%	0%	0%	5%
